The values below come from PubChem BioAssay AID743366 (National Center for Advancing Translational Sciences (NCATS), 2014).

The structures appear in SMILES notation.

This assay is described as follows: qHTS profiling of inhibitors of Plasmodium falciparum (HB3) proliferation (acoustic dispense). As to conditions: P. falciparum HB3 in erythrocytes, SYBR Green, 72 h; at 49.8 µM (top of the series) unless noted.
As to `Cn1cc(CNCC2CCN(c3ncc(C(=O)NO)cn3)CC2)c2ccccc21`, the activity (normalised, proliferation) is -0.786%.
As for `Cc1ccc([N+](=O)[O-])cc1S(=O)(=O)N(C)N=Cc1cnc2ccc(Br)cn12`, the figure is 13.3%; as for `O=C(Nc1ccc([N+](=O)[O-])cc1Cl)c1cc(Cl)ccc1O`, 99.3%; as for `Cc1cn(-c2cc(NC(=O)c3ccc(C)c(Nc4nccc(-c5cccnc5)n4)c3)cc(C(F)(F)F)c2)cn1`, 1.32%.
On to `COc1ccc2cc3[n+](cc2c1OC)CCc1cc2c(cc1-3)OCO2`, for which the activity (normalised, proliferation) is -1.06%.
The figure for `CCN(CC)CCCC(C)Nc1ccnc2cc(Cl)ccc12` (stereo not given) is -0.388%; for `C[C@@H]1CCC2[C@@H](C)[C@@H](O)O[C@@H]3O[C@@]4(C)CC[C@@H]1[C@@]23OO4` (stereo not given in full) it is -0.43%.
The figure for `Cn1cnc(=N)c2[nH]cnc21` is 1.41%.
Consider `COc1cc2c(Oc3ccc(NC(=O)C4(C(=O)Nc5ccc(F)cc5)CC4)cc3F)ccnc2cc1OCCCN1CCOCC1`, for which the activity (normalised, proliferation) stood at 17.9%.
As for `CCNC(=O)c1noc(-c2cc(C(C)C)c(O)cc2O)c1-c1ccc(CN2CCOCC2)cc1`, the figure is 117%; as for `CO[C@H]1C=CO[C@@]2(C)Oc3c(C)c(O)c4c(O)c(c(C=NN5CCN(C)CC5)c(O)c4c3C2=O)NC(=O)C(C)=CC=C[C@H](C)[C@H](O)[C@@H](C)[C@@H](O)[C@@H](C)[C@H](OC(C)=O)[C@H]1C`, -0.914% [at 16.5 µM]; as for `C=C[C@@H]1CN2CC[C@@H]1C[C@H]2[C@H](O)c1ccnc2ccc(OC)cc12`, 0.317%.
With `Cc1cn[nH]c1`, the activity (normalised, proliferation) came out at 39.3%.
As for `OB1OCc2cc(F)ccc21`, the figure is 0.13%; as for `COc1ccc(-c2ccc3ncc4c(c3c2)n(-c2ccc(N3CCNCC3)c(C(F)(F)F)c2)c(=O)n4C)cn1`, 5.42%.
